Results as given in PubChem BioAssay AID1159580 (chemical genetic matrix, 2015).
Where “and” joins values, the source holds several entries; their conditions need not be identical. Equal values may be shown once. Hit rate of the full screen: of about 5,500 compounds, about 2,000 (36%) were called active. Another 18% or so got no clear call; they are omitted. This is one part of the list. Unmarked numbers belong to inactive results. Rule as the data show it: active = normalized growth mostly below about 0.91 (no sharp cut-off); inconclusive = no clear call, values can overlap the other calls; inactive = mostly above about 0.92.

Experiment: chemical genetic growth profiling, strain panel (AID 1159580);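 also: tested at 20 µM; growth read once vehicle control cultures reached saturation at 30 °C; 1 = growth at the plate median or of vehicle wells; lower values mean less growth of the strain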
Settings: S. cerevisiae deletion strains, growth OD
[1] = locus YBR021W, strain FUR4, hits give low values
[2] = locus YBR229C, strain ROT2, hits give low values
[3] = locus YCL029C, strain bik1, hits give low values
[4] = locus YDL035C, strain GPR1, hits give low values
[5] = locus YDL074C, strain BRE1, hits give low values
[6] = locus YDL101C, strain DUN1, hits give low values
[7] = locus YDL185W, strain tfp1, hits give low values
[8] = locus YDL192W, strain arf1, hits give low values
[9] = locus YDR101C, strain arx1, hits give low values
[10] = locus YDR162C, strain NBP2, hits give low values
[11] = locus YDR318W, strain mcm21, hits give low values
[12] = locus YDR388W, hits give low values
[13] = locus YDR502C, strain sam2, hits give low values
[14] = locus YEL061C, strain CIN8, hits give low values
[15] = locus YER110C, hits give low values
[16] = locus YER155C, strain BEM2, hits give low values
[17] = locus YER167W, strain BCK2, hits give low values
[18] = locus YGL078C, strain dbp3, hits give low values
[19] = locus YGL086W, strain mad1, hits give low values
[20] = locus YGL248W, strain PDE1, hits give low values
[21] = locus YGR135W, strain pre9, hits give low values
[22] = locus YGR252W, strain gcn5, hits give low values
[23] = locus YHR030C, strain SLT2, hits give low values
[24] = locus YHR079C, strain IRE1 (second series), hits give low values
[25] = locus YHR094C, strain hxt1, hits give low values
[26] = locus YHR129C, strain ARP1, hits give low values
[27] = locus YHR200W, strain rpn10, hits give low values
[28] = locus YIL066C, strain RNR3, hits give low values
[29] = locus YIL073C, strain SPO22, hits give low values
[30] = locus YIL125W, strain kgd1, hits give low values
[31] = locus YIR030C, strain dcg1, hits give low values
[32] = locus YJL095W, strain BCK1, hits give low values
[33] = locus YJL134W, strain LCB3, hits give low values
[34] = locus YJL168C, strain set2, hits give low values
[35] = locus YJL187C, strain SWE1 (second series), hits give low values
[36] = locus YJR043C, strain POL32, hits give low values
[37] = locus YKL009W, strain mrt4, hits give low values
[38] = locus YKL068W, hits give low values
[39] = locus YKL085W, strain MDH1 (second series), hits give low values
[40] = locus YKL085W, strain MDH1, hits give low values
[41] = locus YKL190W, strain CNB1, hits give low values
[42] = locus YKR001C, strain vps1, hits give low values
[43] = locus YLR039C, strain RIC1, hits give low values
[44] = locus YLR058C, strain SHM2, hits give low values
[45] = locus YLR102C, strain apc9, hits give low values
[46] = locus YLR262C, strain YPT6, hits give low values
[47] = locus YLR268W, strain sec22, hits give low values
[48] = locus YLR330W, strain CHS5, hits give low values
[49] = locus YLR342W, strain FKS1 (second series), hits give low values
[50] = locus YLR371W, strain rom2, hits give low values
[51] = locus YLR418C, strain cdc73, hits give low values
[52] = locus YML016C, strain PPZ1, hits give low values
[53] = locus YML032C, strain rad52, hits give low values
[54] = locus YML124C, strain tub3, hits give low values
[55] = locus YMR078C, strain ctf18, hits give low values
[56] = locus YMR223W, strain ubp8, hits give low values
[57] = locus YMR307W, strain GAS1, hits give low values
[58] = locus YNL067W, strain RPL9B, hits give low values
[59] = locus YNL233W, strain BNI4, hits give low values
[60] = locus YNL250W, strain rad50, hits give low values
[61] = locus YNL271C, strain bni1, hits give low values
[62] = locus YNL298W, strain CLA4, hits give low values
[63] = locus YNL307C, strain MCK1, hits give low values
[64] = locus YNR052C, strain pop2, hits give low values
[65] = locus YOL147C, strain pex11, hits give low values
[66] = locus YOR061W, strain CKA2, hits give low values
[67] = locus YOR069W, strain VPS5, hits give low values
[68] = locus YOR136W, strain idh2, hits give low values
[69] = locus YOR144C, strain elg1, hits give low values
[70] = locus YOR184W, strain ser1, hits give low values
[71] = locus YOR316C, strain cot1, hits give low values
[72] = locus YPL055C, strain LGE1, hits give low values
[73] = locus YPR119W, strain clb2, hits give low values
[74] = locus YPR141C, strain kar3, hits give low values
[75] = locus YPR163C, strain tif3, hits give low values
[76] = locus YPR167C, strain met16, hits give low values
[77] = strain wtn01, hits give low values
[78] = locus YDR150W, strain NUM1, hits give low values
[79] = locus YMR263W, strain SAP30, hits give low values

In the case of `C/C=C/c1ccc(OC)cc1`, the normalized growth [1] is reported as 0.987, the normalized growth [2] is reported as 1.01 and the normalized growth [3] is reported as 1.02. The normalized growth [4] was 1.01, the normalized growth [5] was 1.03 and the normalized growth [6] was 1.03. The normalized growth [7] was 1.01, the normalized growth [8] was 1.01 and the normalized growth [9] was 1.02. For the same compound, the normalized growth [10] was 1.02, the normalized growth [11] was 1 and the normalized growth [12] was 1. The normalized growth [13] was 0.998, the normalized growth [14] was 1.01 and the normalized growth [15] was 1.02. For the same compound, the normalized growth [16] was 1.01, the normalized growth [17] was 1 and the normalized growth [18] was 0.999. It also gave a normalized growth [19] of 1.02, a normalized growth [20] of 1.01 and a normalized growth [21] of 1. The normalized growth [22] was 1.01, the normalized growth [23] was 1.01 and 0.942 and the normalized growth [24] was 1.01. The normalized growth (locus YHR079C, strain IRE1, hits give low values) was 0.948, the normalized growth [25] was 1.01 and the normalized growth [26] was 1.01. For the same compound, the normalized growth [27] was 1.01, the normalized growth [28] was 1.01 and the normalized growth [29] was 1.03. For the same compound, the normalized growth [30] was 1.01, the normalized growth [31] was 1.02 and the normalized growth [32] was 1.03 and 0.941. It also gave a normalized growth [33] of 1.01, a normalized growth [34] of 1.01 and a normalized growth [35] of 1.03. It also gave a normalized growth [36] of 1.01, a normalized growth (locus YJR066W, strain TOR1, hits give low values) of 0.902 and a normalized growth [37] of 1.02. It also gave a normalized growth [38] of 1, a normalized growth [39] of 1.01 and a normalized growth [40] of 1.01. For the same compound, the normalized growth [41] was 1.01, the normalized growth [42] was 0.998 and the normalized growth [43] was 1.03. It also gave a normalized growth [44] of 1.01, a normalized growth [45] of 1.01 and a normalized growth (locus YLR113W, strain HOG1, hits give low values) of 0.91. The normalized growth [46] was 1.05, the normalized growth [47] was 1.03 and the normalized growth [48] was 1.01. It also gave a normalized growth [49] of 0.986, a normalized growth [50] of 1.02 and a normalized growth [51] of 0.989. The normalized growth [52] was 1.01, the normalized growth [53] was 0.99 and the normalized growth [54] was 1.01. It also gave a normalized growth [55] of 1.01, a normalized growth [56] of 1.01 and a normalized growth [57] of 0.968. For the same compound, the normalized growth [58] was 1.03, the normalized growth (locus YNL183C, strain NPR1, hits give low values) was 0.904 and the normalized growth [59] was 1.02. For the same compound, the normalized growth [60] was 1.02, the normalized growth [61] was 1 and the normalized growth [62] was 0.988. The normalized growth [63] was 1, the normalized growth [64] was 1.01 and the normalized growth (locus YOL012C, strain htz1) was 0.756. For the same compound, the normalized growth [65] was 1.01, the normalized growth [66] was 1.01 and the normalized growth [67] was 1.01. It also gave a normalized growth [68] of 1.01, a normalized growth [69] of 1 and a normalized growth [70] of 1.01. The normalized growth (locus YOR231W, strain MKK1, hits give low values) was 0.953, the normalized growth [71] was 1 and the normalized growth [72] was 1.03. For the same compound, the normalized growth (locus YPL256C, strain CLN2, hits give low values) was 0.927, the normalized growth [73] was 1.01 and the normalized growth [74] was 1.01. For the same compound, the normalized growth [75] was 1, the normalized growth [76] was 1.01 and the normalized growth [77] was 1.01.

For `COc1cc(O)cc(/C=C/c2ccccc2)c1`, the normalized growth [1] was 0.833 (active), the normalized growth [2] was 0.97 and the normalized growth [3] was 0.9 (active). For the same compound, the normalized growth [4] was 0.665 (active), the normalized growth [5] was 0.61 (active) and the normalized growth [6] was 0.835 (active). The normalized growth (locus YDL134C, strain PPH21, hits give low values) was 0.697 (active), the normalized growth [7] was 0.881 (active) and the normalized growth [8] was 0.692 (active). The normalized growth [9] was 0.858 (active), the normalized growth [78] was 0.954 and the normalized growth [10] was 0.618 (active). The normalized growth [11] was 0.805 (active), the normalized growth [12] was 0.966 and the normalized growth [13] was 0.748 (active). The normalized growth [14] was 0.856 (active), the normalized growth [15] was 0.866 (active) and the normalized growth [16] was 0.753 (active). For the same compound, the normalized growth [17] was 0.94, the normalized growth [18] was 0.765 (active) and the normalized growth [19] was 0.803 (active). For the same compound, the normalized growth [20] was 0.748 (active), the normalized growth [21] was 0.713 (active) and the normalized growth [22] was 0.519 (active). For the same compound, the normalized growth [23] was 0.795 (active), the normalized growth [24] was 0.89 (active) and the normalized growth [25] was 0.946. For the same compound, the normalized growth [26] was 0.768 (active), the normalized growth [27] was 0.907 (active) and the normalized growth [28] was 0.859 (active). The normalized growth [29] was 0.809, the normalized growth [30] was 0.94 and the normalized growth [31] was 0.907 (active). The normalized growth [32] was 0.46 (active), the normalized growth [33] was 0.976 and the normalized growth [34] was 0.954. The normalized growth [35] was 0.721 (active), the normalized growth [36] was 0.85 (active) and the normalized growth [37] was 0.742 (active). For the same compound, the normalized growth [38] was 0.954, the normalized growth [39] was 0.913 (active) and the normalized growth [40] was 0.913 (active). For the same compound, the normalized growth [41] was 0.839 (active), the normalized growth [42] was 0.425 (active) and the normalized growth [43] was 0.507 (active). For the same compound, the normalized growth [44] was 0.784 (active), the normalized growth [45] was 0.942 and the normalized growth [46] was 0.381 (active). For the same compound, the normalized growth [47] was 0.909, the normalized growth [48] was 0.715 (active) and the normalized growth [49] was 0.601 (active). For the same compound, the normalized growth [50] was 0.949, the normalized growth [51] was 0.456 (active) and the normalized growth [52] was 0.924. The normalized growth [53] was 0.795 (active), the normalized growth [54] was 0.914 (active) and the normalized growth [55] was 0.938. The normalized growth [56] was 0.805 (active), the normalized growth [79] was 0.768 (active) and the normalized growth [57] was 0.59 (active). The normalized growth [58] was 0.721 (active), the normalized growth [59] was 0.67 (active) and the normalized growth [60] was 0.887 (active). The normalized growth [61] was 0.855 (active), the normalized growth [62] was 0.802 (active) and the normalized growth [63] was 0.513 (active). The normalized growth [64] was 0.855 (active), the normalized growth (locus YOL012C, strain htz1) was 1.06 and the normalized growth [65] was 0.824 (active). The normalized growth [66] was 0.885 (active), the normalized growth [67] was 0.807 (active) and the normalized growth [68] was 0.899 (active). The normalized growth [69] was 0.918 (active), the normalized growth [70] was 0.666 (active) and the normalized growth [71] was 0.949. For the same compound, the normalized growth [73] was 0.924 (active), the normalized growth [74] was 0.95 and the normalized growth [75] was 0.682 (active). For the same compound, the normalized growth [76] was 0.809 (active) and the normalized growth [77] was 0.789 (active).

`O=c1cc(O)cc(/C=C/c2ccc(O)c(O)c2)o1` gave a normalized growth (locus YAL013W, strain DEP1, hits give low values) of 0.981, a normalized growth (locus YAL040C, strain CLN3, hits give low values) of 0.986 and a normalized growth (locus YCL061C, strain MRC1 (second series), hits give low values) of 0.988. For the same compound, the normalized growth [78] was 0.978, the normalized growth (locus YDR363W, strain ESC2, hits give low values) was 0.995 and the normalized growth (locus YER002W, strain NOP16, hits give low values) was 0.999. The normalized growth (locus YGR078C, strain PAC10, hits give low values) was 0.985, the normalized growth (locus YGR229C, strain SMI1, hits give low values) was 0.966 and the normalized growth (locus YJR075W, strain HOC1, hits give low values) was 0.988. It also gave a normalized growth [79] of 1, a normalized growth [57] of 1.01 and a normalized growth (locus YNL175C, strain NOP13, hits give low values) of 0.988. For the same compound, the normalized growth (locus YNL197C, strain WHI3, hits give low values) was 0.986, the normalized growth (locus YNL224C, strain SQS1, hits give low values) was 1.02 and the normalized growth (locus YOR083W, strain WHI5 (second series), hits give low values) was 0.975. It also gave a normalized growth [72] of 0.978.
